The record followed here is PubChem BioAssay (NCATS).

Assay [1] is described as follows: qHTS profiling for inhibitors of Plasmodium falciparum proliferation (AID 504749).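 Note: 0% = DMSO vehicle and full inhibition = artemisinin control; nearly all actives have a fitted effect of over 60% in size.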 The note with it: P. falciparum in erythrocytes, SYBR Green DNA, 72 h, at 28.7 µM (top of the series). In a few lines: (§1)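 SYBR Green fluorescence of parasite DNA, read after lysis and overnight dark incubation, measured growth over 72 h in erythrocyte culture at 0.3% parasitemia and 2.5% hematocrit. Data normalised to DMSO and 0.29 uM artemisinin, with plate-drift correction.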
For orientation: In qHTS, concentration-response curves come from the screen itself.

The test system of another assay is 3D7. Described as above. Conditions: P. falciparum in erythrocytes, SYBR Green DNA, 72 h; series mostly up to 28.7 µM. In a few lines: as §1
The next assay deals with 7G8. The assay is described as above. Conditions: P. falciparum in erythrocytes, SYBR Green DNA, 72 h; series mostly up to 28.7 µM. In a few lines:
as §1

Another assay concerns AA1029. The description is as above. The note with it: P. falciparum in erythrocytes, SYBR Green DNA, 72 h; series mostly up to 28.7 µM. In a few lines: as §1
In another assay the test system is AS120. The description is as above. Conditions: P. falciparum in erythrocytes, SYBR Green DNA, 72 h; series mostly up to 28.7 µM. In a few lines: as §1
Another assay concerns ATS189. The description is as above. Conditions: P. falciparum in erythrocytes, SYBR Green DNA, 72 h; series mostly up to 28.7 µM. In a few lines:
as §1

Another assay relates to ATS95. The description is as above. The note with it: P. falciparum in erythrocytes, SYBR Green DNA, 72 h; series mostly up to 28.7 µM. In a few lines: as §1
The subject of the next assay is C2A. The description is as above. Conditions: P. falciparum in erythrocytes, SYBR Green DNA, 72 h; series mostly up to 28.7 µM. In a few lines:
as §1

Assay [2] in a line: Quantitative High-Throughput drug screen in 47 multiple myeloma cell lines against the NCATS MIPE library collection: PCM6_Riken cell viability assay (AID 1919870). Note: nearly all actives have a fitted effect of over 30% in size. The note with it: CellTiter-Glo ATP, 48 h; series mostly up to 45.8 µM. In a few lines:
(§2)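 ATP-based CellTiter-Glo luminescence after 48 h drug exposure (37 °C, 5% CO2) of 500 myeloma cells per well. DMSO-only wells set 100% viability, media-only wells 0%; MIPE 4.0 library added by pin tool.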
(ATP-based viability assays read luminescence as a measure of living cells.)

The nature of assay [3]: Quantitative High-Throughput drug screen in 47 multiple myeloma cell lines against the NCATS MIPE library collection: OPM2_DSMZ cell viability assay (AID 1919872). Note: nearly all actives have a fitted effect of over 30% in size. The note with it: OPM2 myeloma viability, CellTiter-Glo ATP luminescence, 48 h; series mostly up to 45.8 µM. In a few lines:
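CellTiter-Glo ATP luminescence gave viability after 48 h compound treatment at 37C of 500 multiple myeloma cells per well. Normalisation used DMSO-only wells as 100% and media-only wells as 0% viability; primary qHTS of approved and investigational drugs.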

The nature of assay [4]: Quantitative High-Throughput drug screen in 47 multiple myeloma cell lines against the NCATS MIPE library collection: KMS11_JCRBsus cell viability assay (AID 1919873). Note: nearly all actives have a fitted effect of over 50% in size. Conditions: KMS11 myeloma viability, CellTiter-Glo ATP luminescence, 48 h; series mostly up to 45.8 µM. In a few lines: as §2
Assay [5] in a line: Quantitative High-Throughput drug screen in 47 multiple myeloma cell lines against the NCATS MIPE library collection: KMS28BM_JCRB cell viability assay (AID 1919874). Note: nearly all actives have a fitted effect of over 35% in size. Conditions: CellTiter-Glo ATP, 48 h; series mostly up to 45.8 µM. In a few lines: as §2
Assay [6] in a line: qHTS for identification of novel therapeutic agents for treatment of microphthalmiaassociated transcription factor (MiT) renal cell carcinoma (RCC) (AID 1963991). Conditions: CellTiter-Glo, 48 h, stronger effect = lower value. In a few lines:
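Three TFE3-fusion RCC cell lines (UOK109, UOK124, UOK145), 500 cells/well, were exposed to the 1912-compound MIPE 4.0 library for 48 hours at 37 C. Viability was read by CellTiter-Glo luminescence, normalised to DMSO (100%) and empty wells (0%), with 11-concentration curve fits.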

Assay [7] is described as follows: qHTS drug screen for cell cycle checkpoint inhibitors in PARPi-resistant BRCA-mutant ovarian cancer cell lines. (AID 1963452; calls by dose curve). Conditions: PEO1/OlaR viability, CellTiter-Glo luminescence, 96 h, stronger effect = lower value. In a few lines:
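PEO1, PEO4 and PEO1/OlaR ovarian cancer cells, 600 per well, exposed 96 h at 37C to a dilution series. Viability read by CellTiter-Glo luminescence, normalized to DMSO and empty wells; activity summarized as Z-AUC.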

The mark [8] stands for this setting: TFE3-RCC UOK109 viability, measured here: UOK109 Z-AUC.
Where [9] appears, read: TFE3-RCC viability, measured here: UOK124 Z-AUC.
Where [10] appears, read: TFE3-RCC viability, measured here: UOK145 Z-AUC.

Results filed as inconclusive are left out. The source made the active and inactive calls. Unless noted, calls come from the whole dose curve; as a rule, active = well fitted curve in the direction sought with a large enough effect; inconclusive = small, poorly fitted or top-dose-only effect, or another doubt; inactive = no such curve, though single readings can be large; an effect the other way counts as inactive or inconclusive.

In the case of `CN1C(=O)CC(=O)N(c2ccccc2)c2cc(Cl)ccc21`, the results for the activity, negative = inhibition in [1] (parasite line A) and in [1] (parasite line B) were 1.1% (inactive) and -1.48% (inactive), respectively. Further, the Potency entry with 3D7, in the assay with 7G8, in the assay with AA1029, in the assay on AS120, in the assay on ATS189 and with ATS95 was “inactive” each time. For the same compound, the Potency result in the assay with C2A is “inactive”.

For `CCCCCCCCCC(=O)O[C@H]1CC[C@H]2[C@@H]3CCC4=CC(=O)CC[C@@H]4[C@H]3CC[C@]12C`, the activity, negative = inhibition in assay [1] (parasite line A) was 6.57% (inactive); in [1] (parasite line B) it was 11.7% (inactive). Further, the Potency entry in the assay with 3D7, in the assay on 7G8, in the assay with AA1029, in the assay on AS120, in the assay with ATS189 and with ATS95 was “inactive” in each case. Moreover, the Potency entry in the assay with C2A was “inactive”.

For `O=C1Nc2ccc(Cl)cc2C(c2ccccc2)=NC1O` (configuration not stated), the activity, negative = inhibition in assay [1] (parasite line A) was -1.71% (inactive); in assay [1] (parasite line B), 3.16% (inactive). The Potency entry with 3D7, with 7G8, in the assay with AA1029, in the assay with AS120, with ATS189 and with ATS95 was “inactive” throughout. The Potency entry in the assay with C2A was “inactive”.

Take `COc1cc(OC)c(OC)cc1C=O`: the Potency result in [2] and in assay [4] was “inactive” throughout. In addition, the compound was classed as inactive in [3] and in assay [5]. Further, the z-score in [6] (setting [8]) was found to be 0.0222; in [6] (setting [9]), 0.514; in [6] (setting [10]), 0.092.

As to `O=C1CN=C(c2ccccc2)c2cc([N+](=O)[O-])ccc2N1`, the figures for the activity, negative = inhibition in assay [1] (parasite line A) and in [1] (parasite line B) were 0.461% (inactive) and 15.1% (inactive), respectively. In addition, the Potency entry with 3D7, in the assay with 7G8, in the assay with AA1029, in the assay on AS120, in the assay on ATS189 and with ATS95 was “inactive” throughout. The Potency entry in the assay on C2A was “inactive”.

On to `O=P1(N(CCCl)CCCl)NCCCO1` (configuration not stated), for which the outcome in [3] was inactive. Besides, the values for the Z-AUC in [7], in [7] (measured here: PEO1 parental Z-AUC) and in assay [7] (measured here: PEO4 Z-AUC) were 1.32 (inactive), 1.49 and 1.45, respectively. The z-score in [6] (setting [8]) was determined as 0.655; in assay [6] (setting [9]), 0.953; in assay [6] (setting [10]) it was 1.4. Also, the activity, negative = inhibition is 11.3% (inactive) in [1] (parasite line A) and 6.9% (inactive) in assay [1] (parasite line B). Besides, the Potency result in the assay on 3D7, with 7G8, with AA1029, in the assay with AS120, in the assay on ATS189 and with ATS95 was “inactive” in each case. For the same compound, in the assay with C2A, the Potency result is “inactive”.

As to `CC(C)NC(C)C`, the activity, negative = inhibition is 6.47% (inactive) in assay [1] (parasite line A) and 12.2% (inactive) in assay [1] (parasite line B). The Potency entry in the assay on 3D7, in the assay on 7G8, in the assay on AA1029, in the assay with AS120, with ATS189 and in the assay on ATS95 was “inactive” throughout. In addition, the Potency result in the assay on C2A is “inactive”.

As to `CC(C)=CC1C(C(=O)OCN2C(=O)C3=C(CCCC3)C2=O)C1(C)C` (configuration not stated), the activity, negative = inhibition is 4.58% (inactive) in assay [1] (parasite line A) and 1.1% (inactive) in [1] (parasite line B). Also, the Potency result with 3D7, in the assay on 7G8, in the assay on AA1029, with AS120, in the assay with ATS189 and in the assay with ATS95 was “inactive” throughout. Besides, the Potency result with C2A is “inactive”.
